Results filed as inconclusive are left out. The source made the active and inactive calls. The calls were made as follows, unless noted: active = hit-call score of the fitted dose curve at least 0.9, where 1 is the maximum; inconclusive = response in the unintended direction; inactive = score below 0.9.
Legend:
[1] = tested on: zebrafish Peroxisome Proliferator-activated Receptor gamma (PPARg), gene 557037; assay: ATG_zfPPARg_XSP2: Attagene TRANS-FACTORIAL Multi-Species (XSP2) HepG2 Assay for zebrafish Peroxisome Proliferator-activated Receptor gamma (PPARg) (AID 2283833);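 also: actives increase reporter signal over DMSO so AC50 reflects activation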
In short: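 Multi-species TRANS format in HepG2, 24 h dosing; medium also contained 3 nM 6-alpha-fluorotestosterone and 1.5 nM norgestrel to stimulate androgen receptor. Zebrafish PPARg-GAL4 induced reporter mRNA was measured by RT-PCR/capillary electrophoresis.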

[2] = tested on: turtle Thyroid Hormone Receptor, alpha (TRa), gene 101949057; assay: ATG_trTRa_XSP2: Attagene TRANS-FACTORIAL Multi-Species (XSP1) HepG2 Assay for turtle Thyroid Hormone Receptor, alpha (TRa) (AID 2283834);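 also: hits raise reporter mRNA over the DMSO baseline so AC50 marks activators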
In short: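 Transfection of HepG2 with multiple reporter transcription units, then chemical dosing for 24 h. Total RNA was reverse-transcribed, reporter sequences PCR-amplified and FAM-labelled, then sized by capillary electrophoresis. DMSO served as baseline.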

[3] = ATG_M_61_XSP2: Attagene TRANS-FACTORIAL Multi-Species (XSP2) HepG2 Assay for M61 Transcription Factor (Internal Marker) (AID 2283835; active = hit-call score of the fitted dose curve at least 0.9, where 1 is the maximum; inactive = score below 0.9;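 also: reporter mRNA of an internal background marker read by RT-PCR and capillary electrophoresis; active means a rise in signal above the DMSO baseline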)
In short: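 First, HepG2 cells are transfected with reporter units under GAL4-UAS control. Next, chemicals are applied for 24 h. Then total RNA is reverse-transcribed, amplified, fluorescently labelled and sized by capillary electrophoresis, with gain of signal scored against DMSO.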

[4] = target: zebrafish Thyroid Hormone Receptor beta (TRb), thrb (gene 30607) (UniProt Q9PVE4); assay: ATG_zfTRb_XSP2: Attagene TRANS-FACTORIAL Multi-Species (XSP1) HepG2 Assay for zebrafish Thyroid Hormone Receptor beta (TRb) (AID 2283836)
zebrafish Thyroid Hormone Receptor beta (TRb), thrb (gene 30607), sequence (Q9PVE4 whole entry, looked up, the tested form may be a part): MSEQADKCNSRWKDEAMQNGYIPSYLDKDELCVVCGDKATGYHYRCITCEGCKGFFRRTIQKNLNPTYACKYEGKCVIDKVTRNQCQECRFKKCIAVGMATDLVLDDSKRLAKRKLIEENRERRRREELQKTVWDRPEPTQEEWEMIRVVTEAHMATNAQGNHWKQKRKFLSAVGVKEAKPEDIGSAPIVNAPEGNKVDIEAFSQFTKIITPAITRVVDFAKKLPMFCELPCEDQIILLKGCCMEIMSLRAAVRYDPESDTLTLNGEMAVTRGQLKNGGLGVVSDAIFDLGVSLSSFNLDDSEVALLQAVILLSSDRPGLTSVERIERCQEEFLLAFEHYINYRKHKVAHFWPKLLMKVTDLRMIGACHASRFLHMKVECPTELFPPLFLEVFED
In short: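 HepG2 cells transiently transfected with chimeric zebrafish TRb-GAL4 reporter units, dosed 24 h with 3 nM 6-alpha-fluorotestosterone and 1.5 nM norgestrel present. Reporter mRNA quantified by RT-PCR and capillary electrophoresis; gain fitted against DMSO.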

[5] = ATG_XTT_Cytotoxicity_XSP2: Cytotoxicity Assessment in the Attagene TRANS-FACTORIAL Multi-Species (XSP2) HepG2 Assay (AID 2283837)
In short: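 HepG2 cells, transiently transfected with multiple reporter constructs, exposed to chemical for 24 h. Cell number assessed with XTT fluorescence read-out; loss of signal fitted relative to DMSO.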

[6] = target: frog Thyroid hormone Receptor alpha (TRa), thra-a (gene 397942) (UniProt P15204); assay: ATG_frTRa_XSP2: Attagene TRANS-FACTORIAL Multi-Species (XSP2) HepG2 Assay for frog Thyroid hormone Receptor alpha (TRa) (AID 2283839)
frog Thyroid hormone Receptor alpha (TRa), thra-a (gene 397942), sequence (P15204 whole entry, looked up, the tested form may be a part): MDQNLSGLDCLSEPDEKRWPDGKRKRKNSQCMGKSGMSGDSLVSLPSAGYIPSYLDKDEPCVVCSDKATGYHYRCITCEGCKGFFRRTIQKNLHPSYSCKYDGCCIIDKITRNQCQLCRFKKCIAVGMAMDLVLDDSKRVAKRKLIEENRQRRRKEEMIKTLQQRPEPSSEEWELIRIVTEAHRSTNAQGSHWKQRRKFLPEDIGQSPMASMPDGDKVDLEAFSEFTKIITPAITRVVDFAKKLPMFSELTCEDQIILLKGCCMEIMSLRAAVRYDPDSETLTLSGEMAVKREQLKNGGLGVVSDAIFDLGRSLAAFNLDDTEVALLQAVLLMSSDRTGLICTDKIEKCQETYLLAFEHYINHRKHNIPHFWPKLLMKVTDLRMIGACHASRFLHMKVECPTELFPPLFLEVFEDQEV
In short: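 Transfect HepG2 with multiple reporter units (GAL4-UAS), dose chemical, incubate 24 h. Isolate RNA, reverse-transcribe, PCR-amplify reporter, label with 6-FAM by primer extension, digest with HpaI, run capillary electrophoresis; induction scored against DMSO.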

[7] = CPHEA_Stoker_NIS_Cytotoxicity: Cytotoxicity Assessment for CPHEA's Radioactive Iodide Uptake (RAIU) Assay for Sodium/Iodide Symporter (NIS) Inhibition, Stoker and Laws Labs (AID 2283897)
In short: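 hNIS-HEK293T-EPA human kidney cells were exposed for 2 hours at room temperature to test chemicals (0.001–100uM, 0.5% final DMSO) in HEPES-buffered HBSS, pH 7.4. Viability was read as ATP content by luciferase bioluminescence, loss of signal versus DMSO.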

[8] = tested on: Sodium/Iodide Symporter (NIS), SLC5A5 (gene 6528); assay: CPHEA_Stoker_NIS_Inhibition_RAIU: CPHEA's Radioactive Iodide Uptake (RAIU) Assay for Sodium/Iodide Symporter (NIS) Inhibition, Stoker and Laws Labs (AID 2283841)
In short: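 HEK293T cells stably expressing human NIS (hNIS-HEK293T-EPA) were exposed to test chemicals at 0.001–100uM (0.5% final DMSO) with 125I at a final 329pM in HBSS/10mM HEPES pH 7.4. After 2 hours at room temperature and ice-cold washes, intracellular 125I was counted as CPM and normalized to DMSO wells.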

[9] = target: zebrafish Thyroid Hormone Receptor alpha (TRa), thraa (gene 30670) (UniProt Q98867); assay: ATG_zfTRa_XSP2: Attagene TRANS-FACTORIAL Multi-Species (XSP1) HepG2 Assay for zebrafish Thyroid Hormone Receptor alpha (TRa) (AID 2283832);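 also: actives raise zebrafish TRa-Gal4 reporter transcript above DMSO baseline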
zebrafish Thyroid Hormone Receptor alpha (TRa), thraa (gene 30670), sequence (Q98867 whole entry, looked up, the tested form may be a part): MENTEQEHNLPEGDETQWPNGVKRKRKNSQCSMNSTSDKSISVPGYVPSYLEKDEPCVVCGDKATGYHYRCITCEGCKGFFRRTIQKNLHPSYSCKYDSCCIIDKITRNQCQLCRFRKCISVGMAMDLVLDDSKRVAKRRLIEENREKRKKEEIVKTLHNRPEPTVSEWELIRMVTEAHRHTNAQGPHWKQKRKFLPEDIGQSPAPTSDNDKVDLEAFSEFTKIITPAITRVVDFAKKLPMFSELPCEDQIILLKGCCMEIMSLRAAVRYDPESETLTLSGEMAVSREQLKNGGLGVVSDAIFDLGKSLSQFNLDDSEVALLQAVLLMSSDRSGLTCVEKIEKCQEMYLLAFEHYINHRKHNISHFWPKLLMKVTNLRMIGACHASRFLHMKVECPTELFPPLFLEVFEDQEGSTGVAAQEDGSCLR
In short: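 HepG2 transiently transfected with GAL4-UAS reporter units and chimeric zebrafish TRa-Gal4; reporter mRNA quantified after 24 h dosing by RT-PCR, HpaI digestion and capillary electrophoresis fluorescence. Gain of signal vs DMSO; XSP2 medium contains 3 nM 6-alpha-fluorotestosterone, 1.5 nM norgestrel.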

[10] = target: human Thyroid hormone Receptor alpha (TRa), THRA (gene 7067) (UniProt P10827); assay: ATG_hTRa_XSP2: Attagene TRANS-FACTORIAL Multi-Species (XSP2) HepG2 Assay for human Thyroid hormone Receptor alpha (TRa) (AID 2283838)
human Thyroid hormone Receptor alpha (TRa), THRA (gene 7067), sequence (P10827 whole entry, looked up, the tested form may be a part): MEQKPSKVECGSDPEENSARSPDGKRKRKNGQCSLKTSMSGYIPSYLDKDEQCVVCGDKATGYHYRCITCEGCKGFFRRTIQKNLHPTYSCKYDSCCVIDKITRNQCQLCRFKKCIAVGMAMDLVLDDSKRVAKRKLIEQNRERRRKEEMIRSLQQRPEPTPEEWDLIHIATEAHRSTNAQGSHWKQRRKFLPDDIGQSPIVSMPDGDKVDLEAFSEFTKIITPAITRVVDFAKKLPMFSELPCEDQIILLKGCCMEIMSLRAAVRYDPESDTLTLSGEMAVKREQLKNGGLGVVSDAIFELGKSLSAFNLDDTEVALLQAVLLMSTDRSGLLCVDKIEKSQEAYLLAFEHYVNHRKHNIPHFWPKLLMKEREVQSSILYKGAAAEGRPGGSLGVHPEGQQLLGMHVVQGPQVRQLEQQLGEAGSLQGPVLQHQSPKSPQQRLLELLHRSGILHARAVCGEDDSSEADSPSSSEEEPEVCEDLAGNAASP
In short: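 HepG2 cells were transiently transfected with GAL4-UAS reporter units for chimeric human TRa-Gal4 and dosed for 24 hours, with 3 nM 6-alpha-fluorotestosterone and 1.5 nM norgestrel present. Reporter mRNA was quantified by RT-PCR, FAM labelling and capillary electrophoresis, with gain of signal fitted versus DMSO.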

[11] = target: human Thyroid hormone Receptor beta (TRb), THRB (gene 7068) (UniProt P10828); assay: ATG_hTRb_XSP2: Attagene TRANS-FACTORIAL Multi-Species (XSP2) HepG2 Assay for human Thyroid hormone Receptor beta (TRb) (AID 2283840);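 also: actives raise reporter mRNA so potency reflects agonist-like gain of signal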
human Thyroid hormone Receptor beta (TRb), THRB (gene 7068), sequence (P10828 whole entry, looked up, the tested form may be a part): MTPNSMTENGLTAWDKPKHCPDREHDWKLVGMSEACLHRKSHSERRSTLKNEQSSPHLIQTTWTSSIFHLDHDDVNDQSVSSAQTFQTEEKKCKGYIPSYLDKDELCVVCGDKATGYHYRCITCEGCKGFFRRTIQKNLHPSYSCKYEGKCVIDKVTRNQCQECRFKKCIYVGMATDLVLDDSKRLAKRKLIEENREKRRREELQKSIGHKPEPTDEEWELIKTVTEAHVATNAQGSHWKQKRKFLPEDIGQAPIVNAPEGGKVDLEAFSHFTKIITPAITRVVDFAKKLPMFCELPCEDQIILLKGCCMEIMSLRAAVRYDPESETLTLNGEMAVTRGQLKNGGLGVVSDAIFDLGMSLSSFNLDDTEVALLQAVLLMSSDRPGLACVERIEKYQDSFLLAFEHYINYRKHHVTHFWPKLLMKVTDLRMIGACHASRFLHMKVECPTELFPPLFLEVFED
In short: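 Transient transfection of human HepG2 with multi-species NR-Gal4/GAL4-UAS reporter constructs; 24 h compound treatment; RNA isolation, reverse transcription, PCR and HpaI digest; capillary electrophoresis of labeled fragments; activity fitted upward versus DMSO.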

[12] = CEETOX_H295R_OHPREG_noMTC: CeeTox H295R High-throughput Steroidogenesis Assay for OH-Pregnenolone (OHPREG), maximum tolerated concentration (MTC) filtered results only (AID 2283912; active = hit-call score of the fitted dose curve at least 0.9, where 1 is the maximum; inactive = score below 0.9); conditions: actives raise or lower the signal
In short: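 Steroidogenesis in H295R cells (OECD 456, modified): after 48 h forskolin priming and 48 h chemical treatment, secreted 17alpha-hydroxypregnenolone is measured by HPLC-MS/MS. Activity is fitted in both directions against DMSO; concentrations are not filtered by MTT-based MTC.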

[13] = CEETOX_H295R_OHPROG_noMTC: CeeTox H295R High-throughput Steroidogenesis Assay for OH-Progesterone (OHPROG), maximum tolerated concentration (MTC) filtered results only (AID 2283914; active = hit-call score of the fitted dose curve at least 0.9, where 1 is the maximum; inactive = score below 0.9); conditions: actives raise or lower the signal
In short: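 Forskolin 10 uM, 48 h prestim → test cmpd in DMSO (0.1% final), 48 h → medium MTBE extraction → LC-MS/MS quant of 17alpha-OH-progesterone. Bidirectional fit vs DMSO; no MTT-based MTC filtering.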

[14] = CEETOX_H295R_PROG_noMTC: CeeTox H295R High-throughput Steroidogenesis Assay for Progesterone (PROG), maximum tolerated concentration (MTC) filtered results only (AID 2283920; active = hit-call score of the fitted dose curve at least 0.9, where 1 is the maximum; inactive = score below 0.9); conditions: actives raise or lower the signal
In short: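 H295R cells; forskolin 10 uM x 48 h prestim; test cpd 48 h, 0.1% DMSO final; media progesterone via LC-MS/MS; bidirectional fit vs DMSO; no MTT-based MTC filter applied.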

[15] = CEETOX_H295R_11DCORT_noMTC: CeeTox H295R High-throughput Steroidogenesis Assay for 11-Deoxycortisol (11DCORT), maximum tolerated concentration (MTC) filtered results only (AID 2283911; active = hit-call score of the fitted dose curve at least 0.9, where 1 is the maximum; inactive = score below 0.9); conditions: actives raise or lower the signal
In short: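 Steroidogenesis was stimulated in H295R cells with 10 uM forskolin for 48 h before a 48 h chemical exposure. Secreted 11-deoxycortisol was measured by tandem mass spectrometry and fitted bidirectionally against DMSO controls.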

[16] = CEETOX_H295R_CORTISOL_noMTC: CeeTox H295R High-throughput Steroidogenesis Assay for Cortisol, maximum tolerated concentration (MTC) filtered results only (AID 2283916; active = hit-call score of the fitted dose curve at least 0.9, where 1 is the maximum; inactive = score below 0.9); conditions: actives raise or lower the signal
In short: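 Cortisol secretion measured by LC-MS/MS after 48 h chemical treatment (final 0.1% DMSO) of forskolin-primed (10 uM, 48 h) H295R cells; gain or loss fitted relative to DMSO, without maximum-tolerated-concentration filtering.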

[17] = CEETOX_H295R_CORTIC_noMTC: CeeTox H295R High-throughput Steroidogenesis Assay for Corticosterone (CORTIC), maximum tolerated concentration (MTC) filtered results only (AID 2283917; active = hit-call score of the fitted dose curve at least 0.9, where 1 is the maximum; inactive = score below 0.9); conditions: actives raise or lower the signal
In short: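 Following OECD 456 with minor changes, H295R cultures received 10 uM forskolin for 48 h, then test chemical at 0.1% DMSO for 48 h. Media steroids were extracted and measured by LC-MS/MS.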

[18] = CEETOX_H295R_DOC_noMTC: CeeTox H295R High-throughput Steroidogenesis Assay for DOC, maximum tolerated concentration (MTC) filtered results only (AID 2283918; active = hit-call score of the fitted dose curve at least 0.9, where 1 is the maximum; inactive = score below 0.9); conditions: actives raise or lower the signal
In short: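 11-Deoxycorticosterone secreted by human adrenal H295R cells quantified by HPLC-MS/MS after 48 h chemical exposure (0.1% DMSO), following 48 h 10 uM forskolin prestimulation. Concentrations not filtered by MTT-derived MTC; bidirectional fitting.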

[19] = CEETOX_H295R_ESTRADIOL_noMTC: CeeTox H295R High-throughput Steroidogenesis Assay for Estradiol, maximum tolerated concentration (MTC) filtered results only (AID 2283919; active = hit-call score of the fitted dose curve at least 0.9, where 1 is the maximum; inactive = score below 0.9); conditions: actives raise or lower the signal
In short: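 H295R human adrenal cells pre-stimulated 48 h with 10 uM forskolin, then exposed 48 h to chemical (0.1% DMSO final). Estradiol in medium measured by HPLC-MS/MS after MTBE extraction and dansyl derivatization; bidirectional fit versus DMSO, concentrations not MTT-filtered.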

[20] = CEETOX_H295R_ESTRONE_noMTC: CeeTox H295R High-throughput Steroidogenesis Assay for Estrone, maximum tolerated concentration (MTC) filtered results only (AID 2283921; active = hit-call score of the fitted dose curve at least 0.9, where 1 is the maximum; inactive = score below 0.9); conditions: actives raise or lower the signal
In short: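 H295R cells prestimulated 48 h with 10 uM forskolin, then exposed 48 h to chemical in 0.1% DMSO; medium estrone measured by HPLC-MS/MS after MTBE extraction and dansyl derivatization, fitted bidirectionally versus DMSO without MTT-based MTC filtering.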

Measured: AC50

CC(=O)C(C)=CC1C(C)=CCCC1(C)C (stereo not drawn)
inactive: [1] | [2] | [3] | [4] | [5] | [6]

CN[C@H]1CC[C@@H](c2ccc(Cl)c(Cl)c2)c2ccc(S(N)(=O)=O)cc21
inactive: [7]

Nc1ccccc1N
inactive: [8] | [7]

C=CCOC(=O)c1ccccc1C(=O)OCC=C
not listed: [7] | [8] | [15] | [16] | [17] | [18] | [19] | [20]
inactive: all other assays above

CC(C)(C)c1cc(O)c(C(C)(C)C)cc1O
inactive: [9] | [1] | [3] | [4] | [6] | [8] | [7]

NC(=O)Cn1c(=O)cc(CCN2CCN(c3nccc4sccc34)CC2)c2ccc(F)cc21
inactive: [8] | [7]

O=c1c(O)c(-c2ccc(O)c(O)c2)oc2cc(O)cc(O)c12
inactive: [8] | [7]

COc1ccc(S(=O)(=O)N2C(=O)[C@@](c3ccccc3OC)(N3C[C@H](O)C[C@H]3C(=O)N(C)C)c3cc(Cl)ccc32)c(OC)c1
inactive: [8] | [7]

O=C(OCCCCCOC(=O)c1ccccc1)c1ccccc1
inactive: [7] | [15] | [12] | [13] | [16] | [17] | [18]

FC(F)(F)C(F)(F)C(F)(F)C(F)(F)C(F)(F)C(F)(F)CCI
inactive: [8] | [7]

Cc1oc(-c2ccccc2)nc1CCOc1cccc2c1ccn2CCC(=O)O
active: [15] 9.6 µM | [18] 6.44 µM | [14] 12.9 µM
inactive: [7] | [12] | [13] | [16] | [17] | [19] | [20]

Source: PubChem BioAssay (EPA / NIEHS)
